In the supplement of paper PMC9135407:
Values joined by “and” are separate entries in the source; they are usually repeats but may differ in a detail not shown here. Equal values may be shown once. Where a name gives a salt, the structure may show the parent alone. Among all 5,800 compounds or so, about 620 (11%) showed activity. What follows is part of a selection rich in actives, with near analogues and random picks from the rest. Values without a mark were called inactive.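 How the source made its calls: active = score above a cut-off or among the top three wells of a plate; in these data no inactive exceeds 0.85.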

Test system: primary human hepatic stellate cells (donor 1)
Assay: scaled lipid accumulation score (0 = DMSO-like, 1 = nortriptyline-like); higher = stronger HSC inactivation (lipid re-accumulation), active = hit call of the paper
Conditions: 48 h
[1] = library stock concentration: 80 uM
[2] = library stock concentration: 400 uM
[3] = library stock concentration: 2 mM
[4] = library stock concentration: 3.33 mM
[5] = library stock concentration: 10 mM
[6] = library stock concentration: 1 mM

CC(=O)Nc1cccc(-n2c(=O)n(C3CC3)c(=O)c3c(Nc4ccc(I)cc4F)n(C)c(=O)c(C)c32)c1
scaled lipid accumulation score [1]: ≤ -0.009
scaled lipid accumulation score [2]: ≤ -0.003
scaled lipid accumulation score [3]: 0.049
scaled lipid accumulation score [4]: ≤ 0
scaled lipid accumulation score [5]: ≤ 0 and 0.058

O=C(N/N=C/c1ccc(O)c(O)c1)c1cc2ccccc2cc1O [Dynasore]
scaled lipid accumulation score [4]: ≤ -0.009
scaled lipid accumulation score [5]: 0.182

CN=C(N)NCCC[C@H](N)C(=O)O [L-Ornithine, N5-[imino(methylamino)methyl]-[CAS]]
scaled lipid accumulation score [5]: ≤ 0

O=C(O[C@H]1[C@H](Oc2ccccc2COC(=O)C2(O)C=CCCC2=O)O[C@H](CO)[C@@H](O)[C@@H]1O)c1ccccc1 (stereo not given in full)
scaled lipid accumulation score [5]: ≤ 0

COc1cccc(OC)c1OCCNCC1COc2ccccc2O1 (stereo not given) [WB-4101 hydrochloride]
scaled lipid accumulation score [5]: 0.182

COc1cccc(OC)c1OCCNCC1COc2ccccc2O1 (stereo not given) [WB 4101 hydrochloride]
scaled lipid accumulation score [5]: 0.337

CCCCC[C@@H](O)/C=C/[C@H]1[C@H](C/C=C\CCCC(=O)O)[C@H](O)C[C@@H]1O [ent-Prostaglandin F2.alpha.]
scaled lipid accumulation score [6]: ≤ 0

CCOC(=O)/C=C/[C@H](CC(C)C)NC(=O)[C@H](CO)NC(=O)[C@@H](NC(=O)c1cccc(O)c1C)C(C)C
scaled lipid accumulation score [6]: ≤ 0

C[C@@H]1C(=O)NC2=Nc3cccc(Cl)c3CN21 [Quazinone]
scaled lipid accumulation score [5]: ≤ 0

N=C1C=CC(=C(c2ccc(N)cc2)c2ccc(N)cc2)C=C1 [Pararosaniline pamoate]
scaled lipid accumulation score (library stock concentration: 3 mM): 0.375
scaled lipid accumulation score [5]: 0.435

C=CC(=O)Nc1cccc(Nc2nc(NC3CCC(N(C)C)CC3)nc3c2ncn3C(C)C)c1 (stereo not given)
scaled lipid accumulation score [1]: ≤ 0
scaled lipid accumulation score [2]: ≤ 0
scaled lipid accumulation score [3]: ≤ 0
scaled lipid accumulation score [5]: 0.782

CCCCC[C@H](O)/C=C/[C@H]1C=CC(=O)[C@@H]1CCCCCCC(=O)OCC [Prostaglandin A1 ethyl ester]
scaled lipid accumulation score [6]: ≤ 0

NC(N)=O
scaled lipid accumulation score [5]: ≤ 0
scaled lipid accumulation score (library stock concentration: 33.3 mM): ≤ 0

CC/C=C\C/C=C\C/C=C\C/C=C\CCCCC(=O)O [Stearidonic Acid]
scaled lipid accumulation score [6]: ≤ 0

C=C1C[C@H](O)[C@H](C/C=C\CCCC(=O)O)[C@H]1/C=C/C(=O)CCCCC [11-deoxy-11-methylene-15-keto Prostaglandin D2]
scaled lipid accumulation score [6]: ≤ 0

COc1cc(N2CCN(C)CC2)ccc1Nc1ncc2c(n1)N(C)c1ccccc1C(=O)N2C
scaled lipid accumulation score [1]: 0.087
scaled lipid accumulation score [2]: 0.062
scaled lipid accumulation score [3]: 0.241
scaled lipid accumulation score [5]: 0.703

COc1cc(C(=O)N2CCC(N3CCN(C)CC3)CC2)ccc1Nc1ncc2c(n1)N(C)c1ccccc1C(=O)N2C [listing 1 of 2 here]
scaled lipid accumulation score [5]: 0.929 (active)

COc1cc(N2CCC(N3CCN(C)CC3)CC2)ccc1Nc1ncc(Cl)c(-c2c[nH]c3ccccc23)n1 [listing 1 of 2 here]
scaled lipid accumulation score [3]: 0.981 (active)
scaled lipid accumulation score [5]: 0.967 (active)

COc1cc(N2CCC(N)CC2)ccc1Nc1ncc(Cl)c(-c2c[nH]c3ccccc23)n1
scaled lipid accumulation score [4]: 0.146
scaled lipid accumulation score [5]: 0.238

COc1cc(N2CCC(N3CCN(C)CC3)CC2)ccc1Nc1ncc(Cl)c(-c2c[nH]c3ccccc23)n1 [listing 2 of 2 here]
scaled lipid accumulation score [1]: 0.057
scaled lipid accumulation score [2]: 0.358

COc1cc(C(=O)N2CCC(N3CCN(C)CC3)CC2)ccc1Nc1ncc2c(n1)N(C)c1ccccc1C(=O)N2C [listing 2 of 2 here]
scaled lipid accumulation score [1]: ≤ 0
scaled lipid accumulation score [2]: 0.015
scaled lipid accumulation score [3]: 0.329

CCCCCCCCCCCCCCC(F)C(=O)O (stereo not given) [2-Fluoropalmitic Acid]
scaled lipid accumulation score [6]: ≤ 0

CCCCCCCCCCCCCCC(F)C(=O)O (stereo not given) [2-Fluoropalmitic acid]
scaled lipid accumulation score [6]: ≤ -0.021

CCCCCC(=O)/C=C/[C@H]1[C@H](O)CC(=O)[C@@H]1C/C=C\CCCC(=O)O [15-keto Prostaglandin E2]
scaled lipid accumulation score [6]: ≤ 0

CO[C@@H]1[C@@H](O[C@@H]2O[C@H](C)[C@@H](O[C@H]3C[C@@](C)(O)[C@@H](OC(=O)CC(C)C)[C@H](C)O3)[C@H](N(C)C)[C@H]2O)[C@@H](CC=O)C[C@@H](C)[C@@H](O)/C=C/C=C/C[C@@H](C)OC(=O)C[C@H]1O
scaled lipid accumulation score [5]: 0.014

CCCCCC(O)C=CC1C(O)CC(O)C1CCCCCCC(=O)O (stereo not given) [Prostaglandin  F1a]
scaled lipid accumulation score [6]: ≤ -0.021

COc1cc(/C=C(\C#N)C(=O)Nc2nnc(C(F)(F)F)s2)ccc1OCc1ccc(C(F)(F)F)cc1C(F)(F)F
scaled lipid accumulation score [5]: ≤ 0

O=c1cc(-c2ccc(O)cc2)oc2c([C@@H]3O[C@H](CO)[C@@H](O)[C@H](O)[C@H]3O)c(O)cc(O)c12 [Vitexin]
scaled lipid accumulation score: ≤ 0

CN(C)c1ccc2nc3ccc(=[N+](C)C)cc-3sc2c1 [Methylene blue]
scaled lipid accumulation score (library stock concentration: 5.9 mM): 0.252

CCCCCCCC/C=C\CCCCCCCC(=O)c1nc2ncccc2o1 [Oleoyl Oxazolopyridine]
scaled lipid accumulation score [6]: 0.017

CC(C)=CCC1=C(O)C(=O)c2ccccc2C1=O [Lapachol]
scaled lipid accumulation score [5]: ≤ 0

O=C1c2ccccc2C(=O)c2c1ccc(O)c2O [Alizarin]
scaled lipid accumulation score [4]: ≤ 0
scaled lipid accumulation score [5]: ≤ 0

CC1(C)C(=O)N=C2C1=C(O)C(=O)c1ccccc12
scaled lipid accumulation score [5]: 0.923 (active)

Cc1ccc(/C=C2\CNC/C(=C\c3ccc(C)cc3)C2=O)cc1.Cl
scaled lipid accumulation score [5]: 1.43 (active)

CC1(C)C=C(CN2C/C(=C\c3ccc(F)cc3)C(=O)/C(=C/c3ccc(F)cc3)C2)C(C)(C)N1O
scaled lipid accumulation score [4]: 0.264
scaled lipid accumulation score [5]: 0.694

COc1ccc(/C=C2\COc3ccc(C)cc3C2=O)cc1O
scaled lipid accumulation score [5]: 0.275

CN(C)CCSSCCNC(=O)C1CCN(C(=O)CSc2ccc(Cl)cc2)CC1
scaled lipid accumulation score [4]: ≤ -0.009
scaled lipid accumulation score [5]: ≤ 0

CCCCC[C@H](O)/C=C/[C@@H]1[C@@H](C/C=C\CCCC(=O)NCCO)[C@@H](O)C[C@@H]1O [11.beta.-Prostaglandin F2.alpha. Ethanolamide]
scaled lipid accumulation score [6]: ≤ 0

CCCCC/C=C\C/C=C\C/C=C\C=C\[C@@H](O)CCCC(=O)O
scaled lipid accumulation score (library stock concentration: 100 uM): ≤ -0.021
